This is an account of results in the supplement of paper PMC9950053.

Where a name gives a salt, the structure may show the parent alone.

For the first experiment, the system named is Danio rerio larvae (5 dpf). The experiment is described as follows: habituation (activity change first vs second 5 min of 1-s interval sound, period 17) minus DMSO control (percentage points); higher = larger habituation measure than DMSO larvae. As to conditions: 10 µM; exposure time: 3 h pre-incubation + 3 h imaging. The gist of the method:
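At 28.5 °C, 5 dpf wild-type zebrafish larvae were treated with compounds (10 µM final) for 3 h ahead of and 3 h during imaging at one frame every 6 s. Tracks came from Z-LaP Tracker, discarding detections under 0.5 probability and any larva moving under 1% of the time. Each behavioural value is the difference, in percentage points, between the treated group mean and the control mean, with 48 larvae per group and 844 in the control.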
Regarding `OCCOCCN1CCN(C2=Nc3ccccc3Sc3ccccc32)CC1` [Quetiapine hemifumarate], the habituation was -4.22.
Take `CC1(C)O[C@@H]2[C@@H](CO[C@@]3(COS(N)(=O)=O)OC(C)(C)O[C@@H]23)O1` [Topiramate]: the habituation is -1.06.
For `CN1CC[C@@H](NC(=O)Nc2ccc(C#N)cc2)C[C@@H]1c1nc2ccccc2[nH]1`, the habituation is -0.504.
Still for that read-out and setting: the figure for `CCCN(CCc1cccs1)[C@H]1CCc2c(O)cccc2C1` [Rotigotine hydrochloride] is -11.4; for `CC(C)[C@H]1CC[C@H](C(=O)N[C@H](Cc2ccccc2)C(=O)O)CC1` [Nateglinide] it is -2.04.
The same measure, in the same setting: the figure for `C[C@H]1C[C@@H]2[C@H]([C@@H](O)C[C@@]3(C)[C@H]2CC[C@]3(O)C(=O)CO)[C@@]2(C)C=CC(=O)C=C12` [Methylprednisolone] is 0.909.

For the next experiment, the system named is Danio rerio larvae (5 dpf). As to the kind of experiment: combined optomotor response (time in upper well half, down vs up moving lines, periods 7-14) minus DMSO control (percentage points); higher = stronger optomotor response than DMSO larvae. As to conditions: 10 µM; exposure time: 3 h pre-incubation + 3 h imaging.
For `COc1cc2ncnc(Nc3ccc(F)c(Cl)c3)c2cc1OCCCN1CCOCC1` [Iressa], the combined optomotor response worked out at 5.72.
Still for that read-out and setting: the figure for `CCOc1ccccc1OCCN[C@H](C)Cc1ccc(OC)c(S(N)(=O)=O)c1` [Tamsulosin hydrochloride] is 4.93.
Take `Cc1nnc(C(C)C)n1C1C[C@H]2CC[C@@H](C1)N2CC[C@H](NC(=O)C1CCC(F)(F)CC1)c1ccccc1` (stereo in doubt) [Maraviroc]: the combined optomotor response is 0.791.
In the case of `Clc1ccccc1C(c1ccccc1)(c1ccccc1)n1ccnc1` [Clotrimazole], the combined optomotor response is -7.18.
Still for that read-out and setting: the figure for `CC(C)c1ccc2oc3nc(N)c(C(=O)O)cc3c(=O)c2c1` [Amlexanox] is 4.64; for `O=C(c1ccc(OCCN2CCCCC2)cc1)c1c(-c2ccc(O)cc2)sc2cc(O)ccc12` [Raloxifene hydrochloride] it is -1.27.
Take `OCCOCCN1CCN(C2=Nc3ccccc3Sc3ccccc32)CC1` [Quetiapine hemifumarate]: the combined optomotor response came to 8.62.
The same measure, in the same setting: the figure for `CC1(C)O[C@@H]2[C@@H](CO[C@@]3(COS(N)(=O)=O)OC(C)(C)O[C@@H]23)O1` [Topiramate] is -3.96; for `CN1CC[C@@H](NC(=O)Nc2ccc(C#N)cc2)C[C@@H]1c1nc2ccccc2[nH]1` it is -1.72.
Turning to `CC(C)n1c(/C=C/C(O)CC(O)CC(=O)O)c(-c2ccc(F)cc2)c2ccccc21` (centres undefined) [Fluvastatin sodium], the combined optomotor response was -0.348.
In the case of `O=c1[nH]c(=O)n([C@H]2C[C@H](O)[C@@H](CO)O2)cc1C(F)(F)F` [Trifluorothymidine], the combined optomotor response came out at 5.31.
Regarding `C[C@]12CC[C@@H]3c4ccc(O)cc4C[C@@H](CCCCCCCCC[S+]([O-])CCCC(F)(F)C(F)(F)F)[C@H]3[C@@H]1CC[C@@H]2O` (some centres undefined), the combined optomotor response stood at 2.46.
Consider `C=CC(=O)N1CCC[C@@H](n2nc(-c3ccc(Oc4ccccc4)cc3)c3c(N)ncnc32)C1` [Ibrutinib], for which the combined optomotor response was 5.02.
`COc1ccc(C[C@@H](C)NC[C@H](O)c2ccc(O)c(NC=O)c2)cc1` [Arformoterol tartrate]: the combined optomotor response was -7.68.
On to `CCN(Cc1ccncc1)C(=O)C(CO)c1ccccc1` (centres undefined) [Tropicamide], for which the combined optomotor response was found to be 0.19.
Still for that read-out and setting: next, `CCCCc1nc(Cl)c(CO)n1Cc1ccc(-c2ccccc2-c2nnn[nH]2)cc1` [Losartan potassium]: -0.522; `CC(C)(C(=O)c1cccnc1)c1cccnc1` [Metyrapone]: -5.86; `CC(=O)Oc1ccccc1C(=O)O` [Aspirin]: -1.47.
`CC1CNc2c(cccc2S(=O)(=O)N[C@@H](CCCNC(=N)N)C(=O)N2CC[C@@H](C)C[C@@H]2C(=O)O)C1` (some centres undefined) [Argatroban]: the combined optomotor response worked out at 3.86.
In the case of `CC1=Nc2ccc(Cl)cc2S(=O)(=O)N1` [Diazoxide], the combined optomotor response amounted to 2.18.
On to `Cc1ccc(N(CC2=NCCN2)c2cccc(O)c2)cc1` [Phentolamine Mesylate], for which the combined optomotor response amounted to 7.07.
`Cc1nc(Nc2ncc(C(=O)Nc3c(C)cccc3Cl)s2)cc(N2CCN(CCO)CC2)n1` [Dasatinib]: the combined optomotor response was -2.04.
Consider `CCCN(CCc1cccs1)[C@H]1CCc2c(O)cccc2C1` [Rotigotine hydrochloride], for which the combined optomotor response is -12.7.
On to `CC(=O)O[C@H]1C(=O)[C@@]2(C)[C@H]([C@H](OC(=O)c3ccccc3)[C@]3(O)C[C@H](OC(=O)[C@H](O)[C@@H](NC(=O)c4ccccc4)c4ccccc4)C(C)=C1C3(C)C)[C@]1(OC(C)=O)CO[C@@H]1C[C@@H]2O` [Taxol], for which the combined optomotor response was -0.695.
In the case of `CCOc1nc2cccc(C(=O)O)c2n1Cc1ccc(-c2ccccc2-c2noc(=O)[nH]2)cc1` [Azilsartan], the combined optomotor response was found to be 0.518.
As for `CN1CC(=O)N2[C@H](c3ccc4c(c3)OCO4)c3[nH]c4ccccc4c3C[C@@H]2C1=O` [Tadalafil], the combined optomotor response is -1.2.
In the case of `CC/C(=C(\c1ccccc1)c1ccc(OCCN(C)C)cc1)c1ccccc1` [Tamoxifen citrate], the combined optomotor response is -10.7.
As for `CC(C)[C@H]1CC[C@H](C(=O)N[C@H](Cc2ccccc2)C(=O)O)CC1` [Nateglinide], the combined optomotor response turned out to be 3.95.
In the case of `Cn1cnc([N+](=O)[O-])c1Sc1ncnc2[nH]cnc12` [Azathioprine], the combined optomotor response worked out at 2.29.
With `C[C@H](Cc1cc2c(c(C(N)=O)c1)N(CCCO)CC2)NCCOc1ccccc1OCC(F)(F)F` [Silodosin], the combined optomotor response is 9.04.
On to `OC(CNCC(O)C1CCc2cc(F)ccc2O1)C1CCc2cc(F)ccc2O1` (centres undefined) [Nebivolol hydrochloride], for which the combined optomotor response was -9.95.
The same measure, in the same setting: next, `CS(=O)(=O)CCNCc1ccc(-c2ccc3ncnc(Nc4ccc(OCc5cccc(F)c5)c(Cl)c4)c3c2)o1` [Lapatinib]: -2.06; `C[C@H]1C[C@@H]2[C@H]([C@@H](O)C[C@@]3(C)[C@H]2CC[C@]3(O)C(=O)CO)[C@@]2(C)C=CC(=O)C=C12` [Methylprednisolone]: 8.85.
